Rows were chosen to be rich in hits. Some 2.2% of all compounds tested hit in one or more screens of this group.
KLF5 inh = inhibitors of KLF5 expression; DLD-1 KLF5 promoter-luciferase reporter, luminescence; inhibition, % at 5 µM; 0.23% of 290,000 active; AID 1700;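 active means inhibition above a per-plate limit of that plate's mean compound inhibition plus 3 SD, cut at about 60% in these data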;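 further: 0% = DMSO wells and 100% = LY294002 at 200 µM; higher means less KLF5 promoter-driven luciferase light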
IEC-6 cytotox = counter-screen for KLF5 inhibitors: cytotoxicity in IEC-6 cells; IEC-6 cytotoxicity, luminescence viability; inhibition, % at 5 µM; AID 1825; 0.78% of 290,000 active;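 further: 0% = plate median of test compound wells and 100% = cytotoxic reference compound wells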
APP 5UTR inh = APP translation inhibition. SH-SY5Y APP 5'UTR-luciferase reporter, luminescence. inhibition, % at 2 µM. 0.82% of 190,000 active. AID 1285;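 active means inhibition above a set limit, derived from the sample mean plus 3 SD, cut at about 45% in these data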
Ba/F3 V617F tox = lowers viability of Ba/F3 cells expressing EpoR and JAK2V617F; ATP luminescence; inhibition, % at 5.6 µM; 1.1% of 220,000 active; AID 1446;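 active means inhibition above the campaign mean plus 3 SD over all tested compounds, cut at about 24% in these data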;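 further: cytokine-independent growth of Ba/F3 cells driven by EpoR plus mutant JAK2; 0% = DMSO-treated cells and 100% = JAK inhibitor I control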
BaF3 parental = counter-screen for JAK2V617F inhibitors: parental Ba/F3 viability inhibitors | CellTiter-Glo ATP luminescence | 1.1% of 220,000 active | AID 1486 | inhibition, % at 5.6 µM;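 active means inhibition above a per-campaign cutoff, the mean inhibition of all tested compounds plus 3 SD, cut at about 27% in these data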;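 further: 0% = DMSO wells and 100% = JAK Inhibitor I control wells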
aSyn UTR inh = 5' untranslated region of α-synuclein, MLPCN primary screen. AID 1813. inhibition, % (tested at 7.5 µM). alpha-synuclein 5'UTR reporter, inhibitor activity. 0.82% of 300,000 active; in the data active means inhibition above about 60%;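 further: H4 neuroglioblastoma cells stably carrying SNCA 5'UTR luciferase fusion; 0% = DMSO wells and 100% = positive control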
IEC-6 tox confirm = IEC-6 cytotoxicity, confirmation assay; shares compounds with IEC-6 cytotox; IEC-6 rat intestinal epithelial viability, luminescence; inhibition, % at 5 µM; 63% of 1,900 active; AID 1907;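 further: 0% = vehicle and 100% = reference cytotoxic drug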
Numbers without * were called inactive. Unless noted, no stated cut-off is given here; in the data, active means inhibition above about 22%; inactive means the rest.

Cc1ccc(S(=O)(=O)N2c3ccccc3CC2C)cc1 (configuration not stated) was read as KLF5 inh -33, IEC-6 cytotox 6, APP 5UTR inh 10, Ba/F3 V617F tox 7, BaF3 parental 10 and aSyn UTR inh 9.
For Cc1[nH]n2c(=O)cc(C(C)(C)C)nc2c1-c1ccccc1 the results were KLF5 inh 23, IEC-6 cytotox 34*, APP 5UTR inh 14, Ba/F3 V617F tox 9, BaF3 parental 13, aSyn UTR inh 49 and IEC-6 tox confirm 35*.
For O=C(c1ccc(S(=O)(=O)N2CCOCC2)cc1)N1CCc2ccccc21 the results were KLF5 inh 14, IEC-6 cytotox 4 and aSyn UTR inh 5.
CC(=O)Nc1ccc(/C(C)=N\NC(=O)c2ccc(-c3ccccc3)cc2)cc1 was read as KLF5 inh -56, IEC-6 cytotox 26*, APP 5UTR inh 0, Ba/F3 V617F tox 88*, BaF3 parental 82*, aSyn UTR inh 96* and IEC-6 tox confirm -6.
CC#CC(=O)N1CCC(CCc2ccccc2)(C(=O)OCC)CC1 was read as KLF5 inh 6, IEC-6 cytotox 27*, APP 5UTR inh -12, Ba/F3 V617F tox -1, BaF3 parental 0, aSyn UTR inh inconclusive and IEC-6 tox confirm 12.
Screening CCOc1ccc(/C=N/NC(=O)c2[nH]c3ccc(C)cc3c2C)cc1 returned KLF5 inh -10, IEC-6 cytotox 6 and aSyn UTR inh 5.
For CCOc1ccc(OCc2cccc(C(=O)N3CCCC3)c2)cc1 the results were KLF5 inh -134, IEC-6 cytotox 2, APP 5UTR inh -117, Ba/F3 V617F tox 3, BaF3 parental 8 and aSyn UTR inh -4.
COc1cccc(NC(=O)NCc2ccccc2Cl)c1 was read as aSyn UTR inh -73.
For NC(=S)N=Nc1c(O)[nH]c2ccccc12 the results were KLF5 inh -40, IEC-6 cytotox 0, APP 5UTR inh 11, Ba/F3 V617F tox 1, BaF3 parental 4 and aSyn UTR inh 24.
COc1cccc(C(=O)Nc2nc3ccccc3s2)c1 was read as KLF5 inh -145, IEC-6 cytotox -1 and aSyn UTR inh -108.
COc1cc2ncnc(NCc3ccccc3Cl)c2cc1OC was read as KLF5 inh 4, IEC-6 cytotox 22*, APP 5UTR inh 11, Ba/F3 V617F tox 3, BaF3 parental 5, aSyn UTR inh 6 and IEC-6 tox confirm 36*.
Screening FC(F)Oc1ccc(-c2csc(Cc3nnc4n3CCCCC4)n2)cc1 returned KLF5 inh 11, IEC-6 cytotox 6, APP 5UTR inh 0, Ba/F3 V617F tox 6, BaF3 parental 3 and aSyn UTR inh 21.
CN(CC1CCCO1)S(=O)(=O)c1ccc(C(=O)Nc2nnc(-c3ccccc3)o2)cc1 (configuration not stated) was read as KLF5 inh 51, IEC-6 cytotox 27*, aSyn UTR inh 48 and IEC-6 tox confirm 6.
Screening COc1cc(OC)c(NC2=CC(=O)C(=O)c3ccccc32)cc1Cl returned KLF5 inh 42, IEC-6 cytotox 78*, aSyn UTR inh 107* and IEC-6 tox confirm 31*.
Screening CCCCc1nc2cc(C(=O)N3CCCC(COC)C3)ccc2o1 (configuration not stated) returned KLF5 inh -94, IEC-6 cytotox -8 and aSyn UTR inh -86.
CCN(CC)CCC(=O)Nc1cccc2c1C(=O)c1ccccc1C2=O was read as KLF5 inh 23, IEC-6 cytotox 26*, Ba/F3 V617F tox 85*, BaF3 parental 68*, aSyn UTR inh -5 and IEC-6 tox confirm 24*.
Screening CCOc1ccc(S(=O)(=O)N2CCN=C2c2ccccc2)cc1 returned KLF5 inh 23, IEC-6 cytotox 26*, aSyn UTR inh -27 and IEC-6 tox confirm 23*.
O=C(N/N=C/c1ccc(O)cc1)c1cc(-c2ccccc2)nc2ccccc12 was read as KLF5 inh -14, IEC-6 cytotox 2 and aSyn UTR inh 14.
`COc1ccc(NS(=O)(=O)c2cc(NC(=O)c3ccc(=O)[nH]c3)ccc2N2CCCC2)cc1` gave KLF5 inh 21, IEC-6 cytotox 42*, aSyn UTR inh -50 and IEC-6 tox confirm 25*.
Screening Cc1cc(OC(C)C(=O)NCCCn2ccnc2)c2c(C)c(C)c(=O)oc2c1 (configuration not stated) returned KLF5 inh -11, IEC-6 cytotox -12 and aSyn UTR inh 7.
O=C1C=C(NCCN2CCOCC2)C(=O)c2cnccc21 was read as KLF5 inh 30, IEC-6 cytotox 99*, APP 5UTR inh 13, Ba/F3 V617F tox 8, BaF3 parental 11, aSyn UTR inh 131* and IEC-6 tox confirm 100*.
O=C(CCS(=O)(=O)c1ccc(Br)cc1)NCCC1=CCCCC1 was read as KLF5 inh 4, IEC-6 cytotox -5 and aSyn UTR inh -10.
Screening O=C(CCn1c(=S)oc2ccccc21)NC1CCCCCC1 returned KLF5 inh -3, IEC-6 cytotox -2, Ba/F3 V617F tox 0, BaF3 parental -4 and aSyn UTR inh 5.
`Cc1ccc(-c2nc3ncccc3o2)cc1NC(=O)c1ccc([N+](=O)[O-])o1` gave KLF5 inh -7, IEC-6 cytotox 98*, aSyn UTR inh inactive and IEC-6 tox confirm 20.
O=c1c(Cl)c(Cl)cnn1-c1ccccc1 was read as KLF5 inh 10, IEC-6 cytotox 95*, APP 5UTR inh 96*, Ba/F3 V617F tox -1, BaF3 parental -8, aSyn UTR inh -29 and IEC-6 tox confirm 31*.
CC(C)(C)c1ccc(Cn2c(=O)cnc3ccccc32)cc1 was read as KLF5 inh 19, IEC-6 cytotox 24*, aSyn UTR inh -37 and IEC-6 tox confirm 8.
C#Cc1ccc([C@H]2C=C(C(=O)NCc3nc4ccccc4[nH]3)O[C@@H](OCC)[C@@H]2CCCO)cc1 was read as aSyn UTR inh 7.
Screening O=[N+]([O-])c1cccc(N(CC(O)CN2CCCC2)S(=O)(=O)c2ccccc2)c1 (configuration not stated) returned KLF5 inh -5, IEC-6 cytotox 5 and aSyn UTR inh 2.
Screening COc1ccc(/C=C/C(=O)O)cc1O returned aSyn UTR inh 16.
COc1ccc(Nc2nnc(SCc3cn4c(C)cccc4n3)s2)cc1 was read as KLF5 inh -12, IEC-6 cytotox 22*, APP 5UTR inh -20, Ba/F3 V617F tox -1, BaF3 parental 6, aSyn UTR inh -5 and IEC-6 tox confirm 2.
COc1cccc(C2(O)CCN(C(=O)C(C)C)CC2)c1 was read as KLF5 inh 5, IEC-6 cytotox 10, Ba/F3 V617F tox -3, BaF3 parental 5 and aSyn UTR inh 3.
